# The panel holds about 83,000 compounds, 20% with a hit somewhere; the sample as a whole holds those more often.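 Single-concentration screen, 48 h exposure, 96-well plates. Endpoint: percent growth. Below 10 = active.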 A number with no mark means an inactive call. The source made the active and inactive calls.
# Tested on: HL-60(TB) leukemia
# Test: NCI-60 one-dose screen, 48 h (100 = growth as untreated, 0 = no growth, -100 = all killed)
# Conditions: 10 µM unless noted
row,Compound,growth
1,COc1ccc(NC(N)=NCCCOc2ccc(F)cc2)cc1,87.7%
2,CC(C)[C@H]1CC[C@H]2[C@@H](CC[C@H]3[C@](C)(CN)CCC[C@]23C)C1,71.8%
3,CCN1C(=O)N(CC)C2C1NN=c1s/c(=C\c3ccc(OC)cc3)c(=O)n12 (stereo not given),-45.9% (active)
4,O=c1c2c3c(sc2n2cnnc2n1Cc1ccccc1)CCCC3,84.3%
5,COc1ccc(COc2cc3oc(=O)c4cc(C(C)O)ccc4c3cc2OC)cc1 (stereo not given),73.1%
6,O=C(COc1cccc(/C=C2\CSc3ccccc3C2=O)c1)Nc1nccs1,-76.3% (active)
7,N#C/C(=C\c1ccc(Cl)cc1)n1nnc2cc(F)c(F)cc21,-19.4% (active)
8,COc1ccc(-c2nn(-c3cccc(NC(=O)Nc4ccc(Cl)c(C(F)(F)F)c4)c3)cc2-c2ccncc2)cc1Cl,-11.3% (active)
9,CC(=O)Nc1nc2c(s1)CCc1c-2cn(S(=O)(=O)c2ccccc2)c1-c1ccccc1,71%
10,C=C(c1ccc(C(=O)O)cn1)c1cc2c(cc1C)C(C)(C)CCC2(C)C,84.9%
11,O=C(Cc1ccc(/C=C/C(=O)c2nccs2)cc1)Nc1ccccc1,75%
12,Cc1cc2cc3cc(C)c(N(C)C)cc3nc2cc1N(C)C,47.5%
13,N#Cc1ccc([N+](=O)[O-])o1,108%
14,Oc1c(CN2CCC(N3CCCCC3)CC2)cc(Cc2cc(CN3CCC(N4CCCCC4)CC3)c(O)c3ncccc23)c2cccnc12,-6.31% (active)
15,COC(=O)/C=C1\SC(=Nc2cccc(OC)c2)N(CCc2c[nH]c3ccccc23)C1=O,22.2%
16,N=C1C=C(N)C(=O)c2ccccc21,-32.8% (active)
17,COc1cccc(C2=NN3C(C2)c2ccccc2OC3c2ccc(/C=C3\SC(=O)NC3=O)cc2)c1 (stereo not given),100%
18,COc1cc([C@@H]2c3cc4c(cc3C(O[C@@H]3O[C@@H]5CO[C@@H](c6cccs6)OC5[C@H](O)[C@H]3O)C3COC(=O)[C@@H]32)OCO4)cc(OC)c1O (stereo not given in full),-21.7% (active)
19,C#CCN(Cc1ccc2nc(N)[nH]c(=O)c2c1)c1ccc(C(=O)NC(CCC(=O)O)C(=O)O)cc1 (stereo not given),43.6%
20,O=C(CC(CC(=O)c1ccccc1)c1ccccn1)c1ccccc1,104%
21,O=C(O)c1ccc2nc(-c3ccc(OCCCCCOc4ccc(-c5nc6ccc(C(=O)O)cc6[nH]5)cc4)cc3)[nH]c2c1,108%
22,Cc1cccc(N=Nc2cccc(C)c2)c1,125%
23,COc1cc(C2CC(c3ccc(C)cc3)=NN2C=O)ccc1Oc1ccnc2cc(Cl)ccc12 (stereo not given),94.8%
24,COc1ccc(-c2cc(-c3cc(OC)ccc3O)[nH]c(=O)c2C#N)cc1,16.9%
25,COC(=O)C1(C)COP(=O)(NC23CC4CC(CC(C4)C2)C3)OC1 (stereo not given),119%

# From PubChem BioAssay (NCI)
